# The whole screen tested about 190,000 compounds, of which fewer than 10 were called active.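 How the source made its calls: active means EC50 below 50 µM in the dose-response confirmation; inactive means the rest.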 The list is a sample of the results. Results with a measured potency or affinity are listed apart.
# Assay: rescue of cells from ER stress-induced death, primary screen, 384-well, CSM14.1, thapsigargin, ATP luminescence (AID 1222);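 further: death triggered by thapsigargin at about 15 µM added after 2 h compound pretreatment; cell ATP read after overnight thapsigargin exposure of roughly 18 to 22 hours; reference of the scale not given here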
# Conditions: CSM14.1 thapsigargin-induced death rescue, at 20 µM, stronger effect = higher value
row,SMILES,cellular ATP content (survival)
1,COc1ccc(C2N(c3ccc(OC)cc3)C(=S)N3CCCN23)cc1 (stereo unspecified),3.3% (inactive)
2,COc1ccccc1NC(=S)N(Cc1ccc(C)cc1)Cc1cccnc1,2.6% (inactive)
3,Cc1ccc(C(=O)NNC(=O)CSc2nnc(-c3ccccc3)n2Cc2ccccc2)cc1,-1.4% (inactive)
4,O=C(CSc1ncnc2nc[nH]c12)N1CCN(c2ccccc2)CC1,0.6% (inactive)
5,CC1CCN(CCC(=O)N/N=C/c2ccc([N+](=O)[O-])cc2)CC1,-1.3% (inactive)
6,CC(C)C(=O)c1cn(CC(=O)N2CCCc3ccccc32)c2ccccc12,0.1% (inactive)
7,COc1ccc(CN(C(=O)c2nsc(Cl)c2Cl)C(C(=O)NC2CCCCC2)c2ccc(OC)cc2)cc1 (stereo unspecified),-2.1% (inactive)
8,O=C(NC1CCCCC1)C(c1ccc2ncccc2c1)N(Cc1cccs1)C(=O)c1cccs1 (stereo unspecified),-8.2% (inactive)
9,O=C(NC1CCCCC1)C(c1ccc2ncccc2c1)N(Cc1ccco1)C(=O)c1ccc2c(c1)OCCO2 (stereo unspecified),14.1% (inactive)
10,O=C(CCCC(=O)N(c1ccc2c(c1)OCCO2)C(C(=O)NC1CCCCC1)c1ccc(F)cc1)Nc1ccccn1 (stereo unspecified),-0.3% (inactive)
11,O=C(NC1CCCCC1)C(c1ccc2ncccc2c1)N(Cc1ccccc1)C(=O)c1cccs1 (stereo unspecified),-2.1% (inactive)
12,O=C(NC1CCCCC1)C(c1ccc2ncccc2c1)N(Cc1ccc2c(c1)OCO2)C(=O)c1cccs1 (stereo unspecified),-4% (inactive)
13,O=C(NC1CCCCC1)C(c1ccc2ncccc2c1)N(Cc1ccc(F)cc1)C(=O)c1cccs1 (stereo unspecified),-1.3% (inactive)
14,COc1ccc(C(C(=O)NC2CCCCC2)N(C(=O)CCCC(=O)Nc2ccccn2)c2ccc3c(c2)OCCO3)cc1 (stereo unspecified),3.5% (inactive)
15,OC(C#CCN1CCOCC1)(c1ccccc1)C1CC1 (stereo unspecified),-0.9% (inactive)
16,COc1ccc(C(CC(=O)O)NC(=O)Cc2ccccc2)cc1OC (stereo unspecified),-3% (inactive)
17,C=CCOc1ccc(C2CC(C)=NN2c2ccccc2)cc1 (stereo unspecified),6.2% (inactive)
18,Cc1ccc2c(c1)nnn2C1CCN(CC(=O)NCc2ccccc2F)CC1,3.5% (inactive)
19,COc1cc(C(C#N)N2N=C(c3ccccc3)CC2c2ccccc2)ccc1O (stereo unspecified),0.2% (inactive)
20,CN(C)c1nc(N/N=C/c2ccccc2O)nc(Nc2ccc(F)cc2)n1,-6.9% (inactive)
21,Fc1cccc(Cc2noc(CN3CCC(c4ccncc4)CC3)n2)c1,1.8% (inactive)
22,O=C(COc1ccc(Cl)cc1Cl)NCCCCc1ccccc1,-2.7% (inactive)

row,SMILES,cellular ATP content (survival)
1,CS(=O)(=O)N1CCCC(C(=O)NCc2ccc(F)cc2)C1 (stereo unspecified),0.6% (inactive)
2,CC(=O)Nc1sc2c(c1C(c1ccccn1)N1CCN(C)CC1)CCCC2 (stereo unspecified),-0.7% (inactive)
3,Cc1ccc(-c2nc(CSCC(=O)N3CCN(c4ccccn4)CC3)c(C)o2)cc1,-0.2% (inactive)
4,COc1ccccc1OCc1ccc(C(=O)NCC(C)C)o1,2.9% (inactive)
5,COc1cccc(CN=C2Nc3ccccc3CS2)c1,0.2% (inactive)
6,O=C(Nc1cc(C(F)(F)F)ccc1N1CCOCC1)c1cccc(F)c1,0.4% (inactive)
7,O=C(Nc1ccccc1)c1nn(-c2ccccc2)c(=O)cc1C(F)(F)F,2% (inactive)
8,COc1ccccc1C(C)N(C)Cc1nc(COc2ccccc2)no1 (stereo unspecified),-1.1% (inactive)
9,COc1ccc(CCN(Cc2cccs2)S(=O)(=O)c2ccc(S(=O)(=O)N3CCCCCC3)cc2)cc1OC,-1.5% (inactive)
10,O=C1c2cccc(OCC(=O)N3N=C(c4cccs4)CC3c3ccc(F)cc3)c2CCN1Cc1ccccc1 (stereo unspecified),-2.7% (inactive)
11,CN1CCc2c(OCC(=O)N3N=C(c4cccs4)CC3c3ccc(F)cc3)cccc2C1=O (stereo unspecified),1.4% (inactive)
12,CC(C)OP(=O)(OC(C)C)C(Nc1ccccc1)c1ccccc1C(F)(F)F (stereo unspecified),2.8% (inactive)
13,CCOC(=O)c1c(NC(=O)C[n+]2ccc(N(C)C)cc2)sc(C)c1C,-2% (inactive)
14,Cn1cc(Cl)c(C(=O)NNC(=S)NC2CCCCC2)n1,1.1% (inactive)
15,COC(=O)c1sc2ccccc2c1-n1cccc1C(=O)C(=O)Nc1ccc(OC)cc1,4.6% (inactive)
16,COc1ccc(/C=C(/NC(=O)c2ccccc2)c2nc3ccc(Cl)cc3[nH]2)cc1OC,1.1% (inactive)
17,Cc1ccccc1NS(=O)(=O)c1cc(C(=O)N2CCc3ccccc3C2)ccc1C,0.4% (inactive)
18,CC(C)(C)C(=O)Nc1nc(=S)ss1,0% (inactive)
19,CCn1c(NCc2ccc3c(c2)OCO3)nc2ccccc21,-1% (inactive)
20,CCOC(=O)c1cnc(-n2nc(C)cc2C)nc1Nc1ccc2c(c1)OCO2,-1.2% (inactive)
21,CCn1cc(C(=O)O)c(=O)c2cc(S(=O)(=O)N(C)C)ccc21,-1.2% (inactive)
22,O=C(Nc1ccc(N2CCOCC2)cc1)c1ccc(Cl)nc1,-0.7% (inactive)

row,SMILES,cellular ATP content (survival)
1,CCOc1ccccc1NC(=O)COC(=O)C(CC)c1ccccc1 (stereo unspecified),0.7% (inactive)
2,CCCCP(=O)(CCCC)c1ccccc1C(=O)O,-0.7% (inactive)
3,O=C(OCc1cc(=O)n2c(n1)sc1ccccc12)c1ccc(O)cc1O,-1.2% (inactive)
4,COc1ccc(NC(=S)Nc2ccc(S(N)(=O)=O)cc2)c(OC)c1,-0.3% (inactive)
5,CC(=O)c1c(C)nc2ccc(Br)cc2c1C(=O)O,0.7% (inactive)
6,COc1cccc(C2CC(c3cccs3)=NN2C(=S)Nc2ccccc2)c1OC (stereo unspecified),2.5% (inactive)
7,COc1ccc(S(=O)(=O)N2CCC(C(=O)N3CCc4ccccc4C3)CC2)cc1Cl,0.7% (inactive)
8,CCOC(=O)c1cc2c(=O)n3ccccc3nc2n(Cc2ccccc2Cl)c1=N,-1.3% (inactive)
9,CCCCNS(=O)(=O)c1ccc(S(=O)(=O)NCc2ccncc2)cc1,-1.8% (inactive)
10,Cc1nc(N2CCC(C(N)=O)CC2)c2c(-c3cccs3)csc2n1,-2.2% (inactive)
11,CCOC(=O)C1=C(C)Nc2ccccc2N=C1NC(=O)CCCN1C(=O)c2ccccc2C1=O,-1.5% (inactive)
12,COc1cc([N+](=O)[O-])ccc1NC(=O)c1cccc(NC(=O)C(C)C)c1,2.2% (inactive)
13,COC(=O)C1=NN(C(C)=O)C2(CC(=O)N(c3cccc(C)c3)C2=O)C1 (stereo unspecified),-0.1% (inactive)
14,CCN(C(=O)COc1ccccc1)C1CCCCC1,-1.5% (inactive)
15,O=C(Nc1nnc(-c2ccco2)o1)c1ccc2ccccc2c1,11.1% (inactive)
16,Cc1cc(NC(=O)CCC(=O)N(CC(=O)NC2CCCC2)c2ccccc2)no1,0.5% (inactive)
17,O=c1cc(COn2nnc3ccc(C(F)(F)F)cc32)nc2sccn12,-1.8% (inactive)
18,O=C(Nc1ccc2nc(-c3cccnc3)[nH]c2c1)C12CC3CC(CC(C3)C1)C2,-3.6% (inactive)
19,c1ccc(-c2nccc(-c3ccc(-n4cnc5ccccc54)cc3)n2)cc1,-0.9% (inactive)
20,Cc1ccc(/C(O)=C2\C(=O)C(=O)N(CCc3c[nH]c4ccccc34)C2c2cccnc2)cc1 (stereo unspecified),1.1% (inactive)
21,CCN1C(=O)/C(=C/c2ccc(N3CCCC3)cc2)NC1=S,0.3% (inactive)
22,CCCN1C(=O)/C(=C/c2ccc(N3CCCC3)c(C)c2)NC1=S,-2% (inactive)

row,SMILES,cellular ATP content (survival)
1,O=C(COC(=O)CCNS(=O)(=O)c1ccc2c(c1)OCCO2)NC1CCCc2ccccc21 (stereo unspecified),-0.1% (inactive)
2,CCc1nnc(NC(=O)CCC(=O)NC2CCCCC2)s1,-0.3% (inactive)
3,CCCCNC(=O)Cc1ccc(Br)cc1,0.7% (inactive)
4,CC1CCC2C(=O)N(c3ccc(Cc4ccncc4)cc3)C(=O)C2C1 (stereo unspecified),0.4% (inactive)
5,CC1(C(=O)NCCN2CCOCC2)C=CC2(CCCCC2)N1C(=O)c1ccccc1 (stereo unspecified),-4.5% (inactive)
6,CC(=O)OCc1cc(-c2nn(C)c(=O)c3ccccc23)ccc1C,1.5% (inactive)
7,O=C(N/N=C/c1ccccc1OC(F)F)C1=COCCO1,0.4% (inactive)
8,O=S1(=O)C=CC(Sc2nc3ccccc3[nH]2)C1 (stereo unspecified),7.3% (inactive)
9,Cc1ccc(S(=O)(=O)N2CCN(C(C)CC(=O)O)CC2)cc1 (stereo unspecified),-0.8% (inactive)
10,O=C(OCCCC(=O)N1CCOCC1)c1ccccc1,-1% (inactive)
11,COc1cc(CN(C(=S)NCC(=O)NC2CCCC2)C2CCCC2)cc(OC)c1OC,0.8% (inactive)
12,CCOc1ccc(Nc2nc(Cc3nnc(SCC(=O)NC4CCCCC4)n3C)cs2)cc1,-0.1% (inactive)
13,COc1ccc(C(=O)OCC(=O)N(C)C2CCS(=O)(=O)C2)cc1S(=O)(=O)N1CCCc2ccccc21 (stereo unspecified),1.7% (inactive)
14,COc1ccc2c(c1)N(C(=O)CSc1n[nH]c(C)n1)C(C)(C)C=C2C,5.3% (inactive)
15,COc1ccc(/C=C/C(=O)OCC(=O)Nc2cc(C(F)(F)F)ccc2Cl)cc1,-2.1% (inactive)
16,Cc1cc(C)c(C(=O)CN2C(=O)NC3(CCCCC3)C2=O)cc1C,-0.6% (inactive)
17,COc1ccc(S(=O)(=O)Oc2cccc(/C=N/N=C3/NC(=O)C(CC(=O)O)S3)c2)cc1 (stereo unspecified),7.5% (inactive)
18,CCCN1CCC(NC(=O)Nc2cc(Cl)ccc2OC)CC1,0.1% (inactive)
19,CC(=O)N1CCN(c2ccc([N+](=O)[O-])c(NCc3cccnc3)c2)CC1,-0.8% (inactive)
20,N#Cc1cc(-c2ccccc2)nc(Oc2ccc(Cl)cc2)n1,-1.2% (inactive)
21,CCCn1nc2cc(C(=O)NCc3ccc(OC(F)(F)F)cc3)ccc2c1OCC,-1.1% (inactive)
22,Cc1ccc(S(=O)(=O)c2nc(-c3ccccc3)oc2NCc2cccnc2)cc1,3.8% (inactive)

row,SMILES,cellular ATP content (survival)
1,Cc1ccc(Nc2nc(-c3ccc(S(=O)(=O)N4CCOCC4)cc3)cs2)cc1Cl,-1.8% (inactive)
2,CC(C)(C)N/N=C/c1c(O)n(-c2ccc(Cl)cn2)c(=O)c2ccccc12,-1.2% (inactive)
3,O=C(Nc1cccc(C2OCCCO2)c1)c1cccs1,-3.3% (inactive)
4,O=C(c1ccc2ccccc2c1)c1c[nH]cc1-c1ccccc1,0.1% (inactive)
5,CC12COC3(C(=O)Nc4ccccc4)CC1CCC32C (stereo unspecified),0.2% (inactive)
6,Cc1ccccc1NC(=O)C12CC3CCC1(C)C3(C)CO2 (stereo unspecified),3.2% (inactive)
7,CN(C1CCCCC1)S(=O)(=O)c1ccc(NC(=O)CCC(=O)O)cc1,-1.8% (inactive)
8,O=C(N[C@@H](Cc1ccccc1)C(=O)O)c1cccnc1,-0.2% (inactive)
9,O=[N+]([O-])c1ccc(Nc2nc(Cl)nc(NCCO)n2)cc1,-0.9% (inactive)
10,Cc1ccc(S(=O)(=O)N2CCN(C(=O)CSc3nnc(C)c(=O)[nH]3)CC2)cc1,0.3% (inactive)
11,O=C(NC(=S)N1CCN(c2ccccn2)CC1)c1ccco1,-0.1% (inactive)
12,COc1ccccc1NC(=O)C/C(C)=N/NC(=O)COc1c(Br)cc(Br)cc1OC,2.1% (inactive)
13,CCC(=O)N1CCc2cc(S(=O)(=O)CCC(=O)Nc3ccc(CC)cc3)ccc21,-3.3% (inactive)
14,O=c1[nH]c(CSc2nnc(-c3ccccc3)n2C2CCCCC2)nc2ccccc12,0.3% (inactive)
15,CC1C(c2ccccc2)=[N+]([O-])C2(CCCCC2)N1O (stereo unspecified),-0.2% (inactive)
16,Cn1c(=O)c2c(nc(CN3CCN(Cc4ccccc4)CC3)n2CCN2CCOCC2)n(C)c1=O,2.6% (inactive)
17,CCOc1ccccc1-n1c(SCC(=O)Nc2nccs2)nnc1-c1ccoc1C,1.4% (inactive)
18,O=c1[nH]c(CCC2CCCC2)nc2ccccc12,-3.1% (inactive)

# Reference: PubChem BioAssay AID1222 (Sanford-Burnham Center for Chemical Genomics, 2008)
